SNCA expr inh: inhibitors of alpha-synuclein (SNCA) gene expression | 140,000 tested, 0.17% active | AID 1671194 | Potency, µM (series often up to 57.2 µM), for inactives: at the top dose activity change, negative = inhibition, actives largely listed as inhibitors | HEK-293 SNCA-luciferase knock-in, luminescence, 24 h;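 note: potency is the fitted concentration of half-maximal effect; plate controls were DMSO cells for no effect and cell-free wells for full effect; nearly all actives have a fitted effect of over 45% in size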
SNCA viab count: reduces viability of HEK-293 SNCA reporter cells; HEK-293-SNCA-luc viability, GF-AFC fluorescence, 24 h; Potency, µM (highest dose often 57.1 µM), for inactives: top-dose activity change, negative = cytotoxicity, hits mostly cytotoxic; 150,000 tested, 0.12% active;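 note: potency is the fitted concentration of half-maximal effect; 0% = DMSO-treated cells and -100% = medium-only wells without cells; nearly all actives have a fitted effect of over 30% in size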
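HEK-293-SNCA-luc cells (1500/well) plated 24 h, then exposed 24 h to a dilution series; GF-AFC added 30 min at 37C, fluorescence 405/540 nm; normalised to medium-only and DMSO wells, Hill fit.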
IP6K1 inh: IP6K1 kinase inhibition; Q92551; IP6K1 kinase, ADP-Glo luminescence, 2 h; active compounds read low; activity change, % (series mostly up to about 58 µM); 140,000 tested, 0.81% active; in the data active = activity change below about -25%; note: % is set by controls: 0 for no effect and ±100 for the full control effect
Target sequence (Q92551 whole entry, looked up): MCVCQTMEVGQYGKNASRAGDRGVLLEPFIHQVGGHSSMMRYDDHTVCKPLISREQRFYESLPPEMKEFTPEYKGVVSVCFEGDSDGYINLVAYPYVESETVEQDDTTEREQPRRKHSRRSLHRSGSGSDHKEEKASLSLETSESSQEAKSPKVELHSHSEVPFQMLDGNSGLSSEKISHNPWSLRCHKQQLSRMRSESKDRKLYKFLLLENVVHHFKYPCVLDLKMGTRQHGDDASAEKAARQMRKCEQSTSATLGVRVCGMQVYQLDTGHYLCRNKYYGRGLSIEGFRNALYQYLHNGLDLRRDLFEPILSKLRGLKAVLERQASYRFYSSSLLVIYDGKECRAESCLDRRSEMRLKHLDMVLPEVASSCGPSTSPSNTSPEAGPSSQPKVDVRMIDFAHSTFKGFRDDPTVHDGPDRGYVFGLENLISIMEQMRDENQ
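ADP-Glo luminescence measures ADP made by human IP6K1 during a 2 h RT reaction with ATP/IP6 (mix at 1.3 mM/130 uM); top library doses 57.5 and 19.1 uM final.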
KDM5B inhibitor: KDM5B demethylase inhibition; 220,000 tested, 2.6% active; KDM5B demethylase, FDH-coupled NADH fluorescence (FDH is formaldehyde dehydrogenase); Q9UGL1; Potency, µM (doses to about 57.7 µM), actives largely listed as inhibitors; AID 1347165; note: potency is the fitted concentration of half-maximal effect; 0% is about no effect; nearly all actives have a fitted effect of over 70% in size
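Here, H3K4me3 peptide (12.5 µM in substrate mix) is demethylated by KDM5BΔAP, 200 nM final, after 10 min compound exposure. Formaldehyde product is coupled through FDH (0.25 U/mL in mix) to NADH fluorescence; 30-min ΔRFU feeds dose-response curves.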
An asterisk follows results filed as active; [ ] = dose if it differs, or a comment. Most compounds without a hit are left out; they make up all but 2.9% or so of the library. Unless noted, calls come from the whole dose curve; as a rule, active = well fitted curve in the direction sought with a large enough effect; inconclusive = small, poorly fitted or top-dose-only effect, or another doubt; inactive = no such curve, though single readings can be large; an effect the other way counts as inactive or inconclusive.

Screening Cc1ccc(C(=O)N2CCN(c3nnc4ccccn34)CC2)cc1 returned SNCA expr inh -8%, SNCA viab count 7%, IP6K1 inh 18 and KDM5B inhibitor 28µM*.
For O=c1n(-c2cccc(Cl)c2)nc2n1CCN(Cc1ccccc1)C2 the results were SNCA expr inh 20%, SNCA viab count -14%, IP6K1 inh 8 and KDM5B inhibitor 89µM*.
`O=S(Cc1cccc(C(F)(F)F)c1)Cc1ccccc1F` (centres undefined) gave KDM5B inhibitor inactive.
`CCOc1ccc(CN2CCC3(CC2)CC(O)CCO3)cc1` (centres undefined) gave SNCA expr inh 0%, SNCA viab count 8%, IP6K1 inh 14 and KDM5B inhibitor inactive.
For CCC(C(=O)Nc1ccc2c(c1)CN(Cc1ccccc1OC)C(=O)C(C)O2)c1ccccc1 (centres undefined) the results were SNCA expr inh -10%, SNCA viab count -5%, IP6K1 inh 14 and KDM5B inhibitor inactive.
CN(C(=O)C(=O)Nc1ccc2nc3n(c(=O)c2c1)CCCCC3)c1cccc(C(F)(F)F)c1 was read as SNCA expr inh 2%, SNCA viab count -1%, IP6K1 inh -14 and KDM5B inhibitor inactive.
For COCCNC(=O)c1ccc2nccn2c1 the results were SNCA expr inh 22%[87.6 µM], SNCA viab count 2%[87.6 µM], IP6K1 inh -2 and KDM5B inhibitor 35µM*.
`COCCC(=O)NC(C)C(=O)N1CCN(c2ccccn2)CC1` (centres undefined) gave SNCA expr inh 24%, SNCA viab count -4%, IP6K1 inh 8 and KDM5B inhibitor 25µM*.
`CCN(Cc1ccncc1)C(=O)CCC[C@@H]1[C@H]2CCCN3CCC[C@@H](CN1Cc1cccnc1)[C@@H]23` gave SNCA expr inh -15%, SNCA viab count -16%, IP6K1 inh -2 and KDM5B inhibitor 28µM*.
For O=C(NCc1nnc2cc(-c3nc(C4CC4)no3)ccn12)c1ccoc1 the results were SNCA expr inh -14%, SNCA viab count inconclusive, IP6K1 inh 0 and KDM5B inhibitor 32µM*.
Screening O=C(Nc1ccnn1Cc1ccccn1)c1cccc(S(=O)(=O)N2CCCC2)c1 returned KDM5B inhibitor inactive.
Screening Cc1ccc(C(=O)N2CCCC3(C2)Nc2cccnc2NC3=NCc2ccccc2)cn1 (centres undefined) returned SNCA expr inh -25%, SNCA viab count -13%, IP6K1 inh 1 and KDM5B inhibitor 28µM*.
For CS(=O)(=O)N(C1CCOCC1)C1CN(C(=O)c2cc3ccccc3[nH]2)C1 the results were SNCA expr inh 85%, SNCA viab count 7%, IP6K1 inh 9 and KDM5B inhibitor inconclusive.
Screening CN(C)S(=O)(=O)N1CCN(C(=O)C2CC(=O)N(c3n[nH]c4ccccc34)C2)CC1 (centres undefined) returned SNCA expr inh 0%, SNCA viab count 7%, IP6K1 inh 21 and KDM5B inhibitor inactive.
CC(C)OCCCNC(=O)Cn1nc2c(cc1=O)CCCCC2 was read as SNCA expr inh -14%, SNCA viab count 8%, IP6K1 inh 5 and KDM5B inhibitor inactive.
Screening c1ccc(-c2cc(NCCCOc3cccnc3)n3nccc3n2)cc1 returned SNCA expr inh 7%, SNCA viab count -13%, IP6K1 inh 2 and KDM5B inhibitor 22µM*.
Screening O=C(c1ccc(Cl)cc1)N1CC2(CCN(CC3CCCC3)C2)OCc2ccccc21 (centres undefined) returned SNCA expr inh 9%, SNCA viab count -16%, IP6K1 inh -1 and KDM5B inhibitor inactive.
`O=C(NCc1nnc2ccc(-c3ccc(Cl)cc3)nn12)c1cc(F)ccc1Cl` gave SNCA expr inh -6%, SNCA viab count 3%, IP6K1 inh 23 and KDM5B inhibitor 16µM*.
Screening CN(C)[C@@H]1[C@@H](NC(=O)CCc2nc3ccccc3[nH]c2=O)[C@H]2CCO[C@H]21 returned SNCA expr inh 5%, SNCA viab count 3%, IP6K1 inh 7 and KDM5B inhibitor 28µM*.
`COc1cccc(CNC(=O)c2c(C)noc2-c2cccs2)c1` gave SNCA expr inh 7%, SNCA viab count inconclusive, IP6K1 inh -7 and KDM5B inhibitor inconclusive.
Screening CCOc1ccccc1C(=O)N1CCCN(C)c2ccccc21 returned SNCA expr inh 1%, SNCA viab count inconclusive, IP6K1 inh -14 and KDM5B inhibitor inactive.
`CCOc1nccnc1NC1CCN(S(=O)(=O)C2CC2)CC1` gave SNCA expr inh 1%, SNCA viab count 10%, IP6K1 inh -1 and KDM5B inhibitor 32µM*.
`Cc1[nH]c(-c2ccccc2)nc1C(=O)N[C@H](c1cnn(C)c1)C1CC(O)C1` (some centres undefined) gave SNCA expr inh -10%, SNCA viab count 1%, IP6K1 inh 13 and KDM5B inhibitor inactive.
COc1cccc(-c2cn3c(n2)N(C(=O)Cn2ccnc2)CCC3)c1 was read as SNCA expr inh 71%, SNCA viab count 9%, IP6K1 inh 2 and KDM5B inhibitor inactive.
Screening COC(=O)CNC(=O)c1nc(-c2cc(Cl)cc(Cl)c2)c2ccccn12 returned SNCA expr inh 28%, SNCA viab count 9%, IP6K1 inh 2 and KDM5B inhibitor 25µM*.
`O=Cc1ccc(-c2cncc(C(=O)O)c2)cc1` gave SNCA expr inh 16%[87.6 µM], SNCA viab count 5%[87.6 µM], IP6K1 inh -18 and KDM5B inhibitor 100µM*.
CC(=O)C(C)=O was read as SNCA expr inh 4% and SNCA viab count 0%.
For Cc1cc(C(F)(F)F)c(C#N)c(SCc2cccc(C(F)(F)F)c2)n1 the results were KDM5B inhibitor inactive.
`O=C(Cc1ccc(Cl)cc1)NCc1nnc2c(-c3nc(C4CC4)no3)cccn12` gave SNCA expr inh -34%, SNCA viab count -22%, IP6K1 inh -3 and KDM5B inhibitor 28µM*.
Cc1cccc(-c2nc3cnccn3c2NCCC(=O)NCc2ccc3c(c2)OCO3)c1 was read as SNCA expr inh 4%, SNCA viab count inconclusive, IP6K1 inh 7 and KDM5B inhibitor 28µM*.
Cc1ccc(-c2nnc([C@H]3CCN(Cc4ncc[nH]4)C3)o2)cc1 was read as SNCA expr inh -7%[87.6 µM], SNCA viab count 10%[87.6 µM], IP6K1 inh -10 and KDM5B inhibitor 35µM*.
`COc1ccc(-c2cc(C(=O)NC3CC3)c3c(C4CCCNC4)noc3n2)cc1` (centres undefined) gave SNCA expr inh 10%, SNCA viab count 6%, IP6K1 inh -3 and KDM5B inhibitor 79µM*.
CCc1ccc(C(=O)NCc2nnc3cc(-c4nc(C(C)C)no4)ccn23)cc1 was read as SNCA expr inh inconclusive, SNCA viab count -30%, IP6K1 inh -6 and KDM5B inhibitor inactive.

Bioassay records: PubChem BioAssay, National Center for Advancing Translational Sciences (NCATS)
